Here are results for ten compounds from PubChem BioAssay (NCI).

The nature of test [1]: NCI Yeast Anticancer Drug Screen. Data for the rad50 strain (AID 155).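 Further: 0% = growth of vehicle-only cultures of the same strain.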 The settings on record: S. cerevisiae rad50 strain growth inhibition, stronger effect = higher value. The method, boiled down: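 Yeast carrying a defined DNA repair defect were exposed to test compounds, and growth was compared with vehicle-treated controls to give percent inhibition.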
Test [2] can be described thus: NCI Yeast Anticancer Drug Screen. Data for the mec2-1 strain (AID 157). The settings on record: S. cerevisiae mec2-1 strain, stronger effect = higher value. The method, boiled down: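 Readout is yeast growth inhibition, normalised to vehicle-treated controls, in the mec2-1 strain exposed to compound.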
Test [3] in a line: NCI Yeast Anticancer Drug Screen. Data for the sgs1 mgt1 strain (AID 161).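 Further: 0% = growth of cultures given vehicle only.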 The settings on record: S. cerevisiae sgs1 mgt1 strain, stronger effect = higher value. The method, boiled down: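 Yeast cells carrying a defined DNA-repair defect were exposed to test compounds. Growth inhibition was measured relative to vehicle-treated controls.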
Test [4] is described as follows: NCI Yeast Anticancer Drug Screen. Data for the cln2 rad14 strain (AID 165).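 Further: 0% = growth equal to vehicle treated cultures.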 The settings on record: S. cerevisiae cln2 rad14 strain, stronger effect = higher value. In a few lines: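 Relative to vehicle controls, growth inhibition of compound-treated cln2 rad14 yeast was recorded.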
Test [5] can be described thus: NCI Yeast Anticancer Drug Screen. Data for the bub3 strain (AID 167). The settings on record: S. cerevisiae bub3 mutant strain, stronger effect = higher value. The method, boiled down: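 Compounds were applied to a genetically altered yeast strain carrying a cell-cycle control defect. Growth inhibition was scored against vehicle-treated controls.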
Test [6] in a line: NCI Yeast Anticancer Drug Screen. Data for the mlh1 rad18 strain (AID 175). The settings on record: S. cerevisiae mlh1 rad18 strain growth inhibition, stronger effect = higher value. In a few lines: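 Test agents were incubated with a yeast strain of defined genotype (DNA damage repair defect). Inhibition of growth was derived by comparison with vehicle-exposed cultures.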
Setting [7] is: at 5.0 µM (retest, dose inferred, filed as 0.5).
Setting [8] is: at 50.0 µM (retest, dose inferred, filed as 5.0).

Structures are written as SMILES. The panel holds about 79,000 compounds, 15% with a hit somewhere; the sample as a whole holds those more often. A number with no mark means an inactive call. Calls of active or inactive are those of the source. No stated cut-off is given here; in the data, active means growth inhibition above about 70%; inactive means the rest.

Regarding `CN(Cc1ccccc1)c1nc(=[N+](C)C)ss1`, the growth inhibition in test [1] (setting [7]) was 5%; in test [1] (setting [8]) it was -1%; in test [1] (at 50.0 µM), 4.35%; in test [2] (setting [7]) it was -5%; in test [2] (setting [8]), -1%; in test [2] (at 50.0 µM), 8.8%. Further, the growth inhibition in test [3] (setting [7]) is 11%; in test [3] (setting [8]), 8%; in test [3] (at 50.0 µM), 26.3%; in test [4] (setting [7]), 17%; in test [4] (setting [8]), 15%; in test [4] (at 50.0 µM) it was -30.9%. Besides, the growth inhibition in test [5] (setting [7]) is 14%; in test [5] (setting [8]), 11%; in test [5] (at 50.0 µM), 12.2%; in test [6] (setting [7]), 10%; in test [6] (setting [8]) it was 16%; in test [6] (at 50.0 µM) it was 33.4%.
Turning to `CC(C)(C)C1=NC(=S)SC2=NC(=O)C3(NN21)c1ccccc1-c1ccccc13`, the growth inhibition in test [1] (setting [7]) was 6%; in test [1] (setting [8]) it was 86% (active); in test [1] (at 50.0 µM) it was 90.9% (active); in test [2] (setting [7]), -6%; in test [2] (setting [8]) it was 53%; in test [2] (at 50.0 µM) it was 74.3% (active). Also, the growth inhibition in test [3] (setting [7]) is 5%; in test [3] (setting [8]), 78% (active); in test [3] (at 50.0 µM), 86.6% (active); in test [4] (setting [7]), -10%; in test [4] (setting [8]), 45%; in test [4] (at 50.0 µM), 63%. Moreover, the growth inhibition is -11% in test [5] (setting [7]); 72% (active) in test [5] (setting [8]); 91% (active) in test [5] (at 50.0 µM); 6% in test [6] (setting [7]); 77% (active) in test [6] (setting [8]); 94.9% (active) in test [6] (at 50.0 µM).
Regarding `C/C=C(\C)C(=O)OC1C(C)C2(O)C(C=C(CO)CC3(O)C(=O)C(C)=CC32)C2C(C)(C)C12OC(=O)CCCCCCCCC` (stereo not given), the growth inhibition in test [1] (setting [7]) is 0%; in test [1] (setting [8]), 85% (active); in test [1] (at 50.0 µM), 79% (active); in test [2] (setting [7]), -3%; in test [2] (setting [8]) it was 90% (active); in test [2] (at 50.0 µM), 84.1% (active). The growth inhibition is -15% in test [3] (setting [7]); 89% (active) in test [3] (setting [8]); 83.4% (active) in test [3] (at 50.0 µM); 24% in test [4] (setting [7]); 86% (active) in test [4] (setting [8]); 75.7% (active) in test [4] (at 50.0 µM). For the same compound, the growth inhibition was 33% in test [5] (setting [7]); 89% (active) in test [5] (setting [8]); 80.9% (active) in test [5] (at 50.0 µM); 22% in test [6] (setting [7]); 86% (active) in test [6] (setting [8]); 81.6% (active) in test [6] (at 50.0 µM).
In the case of `CC(C)CC(NC(=O)COc1c(Cl)cc(Cl)c(Cl)c1Cl)C(=O)O` (stereo not given), the growth inhibition is 0% in test [1] (setting [7]); 8% in test [1] (setting [8]); 13% in test [1] (at 50.0 µM); -1% in test [2] (setting [7]); 39% in test [2] (setting [8]); -8.6% in test [2] (at 50.0 µM). The growth inhibition in test [3] (setting [7]) was -1%; in test [3] (setting [8]), 12%; in test [3] (at 50.0 µM), -32.6%; in test [4] (setting [7]) it was 4%; in test [4] (setting [8]), 19%; in test [4] (at 50.0 µM), 3.35%. For the same compound, the growth inhibition in test [5] (setting [7]) is 5%; in test [5] (setting [8]), 10%; in test [5] (at 50.0 µM), 1%; in test [6] (setting [7]), -2%; in test [6] (setting [8]), 12%; in test [6] (at 50.0 µM), 25.9%.
As for `OCc1ccccc1CC(O)(c1ccccc1)c1ccccc1`, the growth inhibition in test [1] (setting [7]) is -7%; in test [1] (setting [8]), 92% (active); in test [1] (at 50.0 µM), 97.8% (active); in test [2] (setting [7]) it was -8%; in test [2] (setting [8]), 87% (active); in test [2] (at 50.0 µM), 97.3% (active). Further, the growth inhibition was -7% in test [3] (setting [7]); 94% (active) in test [3] (setting [8]); 95.8% (active) in test [3] (at 50.0 µM); -3% in test [4] (setting [7]); 70% (active) in test [4] (setting [8]); 75.5% (active) in test [4] (at 50.0 µM). Besides, the growth inhibition in test [5] (setting [7]) was -19%; in test [5] (setting [8]), 11%; in test [5] (at 50.0 µM), 88.5% (active); in test [6] (setting [7]) it was -20%; in test [6] (setting [8]), 90% (active); in test [6] (at 50.0 µM) it was 94.4% (active).
Turning to `N#Cc1c(Cl)nc2ccccc2c1N=[N+]=[N-]`, the growth inhibition was -1% in test [1] (setting [7]); 12% in test [1] (setting [8]); 50.6% in test [1] (at 50.0 µM); -19% in test [2] (setting [7]); -9% in test [2] (setting [8]); 63.3% in test [2] (at 50.0 µM). Besides, the growth inhibition in test [3] (setting [7]) is -14%; in test [3] (setting [8]), 18%; in test [3] (at 50.0 µM) it was 56.2%; in test [4] (setting [7]), 6%; in test [4] (setting [8]), 8%; in test [4] (at 50.0 µM), 50.5%. Also, the growth inhibition in test [5] (setting [7]) was -8%; in test [5] (setting [8]), -15%; in test [5] (at 50.0 µM), 14.8%; in test [6] (setting [7]), -18%; in test [6] (setting [8]) it was 8%; in test [6] (at 50.0 µM), 58.2%.
Take `CN(C)/N=C(/CC(O)(C(F)(F)F)C(F)(F)F)c1ccc([N+](=O)[O-])cc1`: the growth inhibition in test [1] (setting [7]) is 25%; in test [1] (setting [8]) it was 20%; in test [1] (at 50.0 µM) it was -4.65%; in test [2] (setting [7]) it was 19%; in test [2] (setting [8]) it was 11%; in test [2] (at 50.0 µM), -8.95%. The growth inhibition is 19% in test [3] (setting [7]); 22% in test [3] (setting [8]); 35.6% in test [3] (at 50.0 µM); 12% in test [4] (setting [7]); 12% in test [4] (setting [8]); -18.6% in test [4] (at 50.0 µM). Besides, the growth inhibition was 15% in test [5] (setting [7]); 7% in test [5] (setting [8]); -12.9% in test [5] (at 50.0 µM); 25% in test [6] (setting [7]); 21% in test [6] (setting [8]); -16.4% in test [6] (at 50.0 µM).
On to `CCCCCCn1c(SCC)c2ccccc2c1-c1nc(F)nc(F)n1`, for which the growth inhibition in test [1] (setting [7]) was -14%; in test [1] (setting [8]) it was 5%; in test [1] (at 50.0 µM), 89.1% (active); in test [2] (setting [7]) it was -40%; in test [2] (setting [8]), -10%; in test [2] (at 50.0 µM), 92.8% (active). Further, the growth inhibition in test [3] (setting [7]) is -15%; in test [3] (setting [8]) it was 10%; in test [3] (at 50.0 µM), 90.2% (active); in test [4] (setting [7]), 14%; in test [4] (setting [8]) it was 52%; in test [4] (at 50.0 µM), 88.7% (active). Also, the growth inhibition in test [5] (setting [7]) is 24%; in test [5] (setting [8]) it was 36%; in test [5] (at 50.0 µM), 88.5% (active); in test [6] (setting [7]) it was 10%; in test [6] (setting [8]), 34%; in test [6] (at 50.0 µM), 87.9% (active).
Regarding `Cc1ccc(-c2c3c(cc4cc(C)ccc24)C(=O)OC3=O)cc1`, the growth inhibition is 12% in test [1] (setting [7]); 26% in test [1] (setting [8]); 14.8% in test [1] (at 50.0 µM); -2% in test [2] (setting [7]); 12% in test [2] (setting [8]); 6.85% in test [2] (at 50.0 µM). Moreover, the growth inhibition is -1% in test [3] (setting [7]); 27% in test [3] (setting [8]); 17.9% in test [3] (at 50.0 µM); 4% in test [4] (setting [7]); 6% in test [4] (setting [8]); 15.2% in test [4] (at 50.0 µM). Further, the growth inhibition in test [5] (setting [7]) is 1%; in test [5] (setting [8]), 4%; in test [5] (at 50.0 µM), 15.8%; in test [6] (setting [7]), -2%; in test [6] (setting [8]), 25%; in test [6] (at 50.0 µM) it was 32.9%.
For the compound `Cc1c(Cl)cccc1N=NC(=O)NNc1cccc(Cl)c1C`, the growth inhibition in test [1] (setting [7]) was 1%; in test [1] (setting [8]) it was 96% (active); in test [1] (at 50.0 µM), 85.4% (active); in test [2] (setting [7]), 29%; in test [2] (setting [8]), 96% (active); in test [2] (at 50.0 µM) it was 82.1% (active). Besides, the growth inhibition in test [3] (setting [7]) is -1%; in test [3] (setting [8]) it was 97% (active); in test [3] (at 50.0 µM) it was 74.5% (active); in test [4] (setting [7]), 29%; in test [4] (setting [8]), 97% (active); in test [4] (at 50.0 µM), 80.5% (active). Further, the growth inhibition in test [5] (setting [7]) was -12%; in test [5] (setting [8]), 97% (active); in test [5] (at 50.0 µM), 83.3% (active); in test [6] (setting [7]), 1%; in test [6] (setting [8]), 98% (active); in test [6] (at 50.0 µM) it was 81.5% (active).
